Data reported in PubChem BioAssay (NCATS).
Where “and” joins values, the source holds several entries; their conditions need not be identical. Equal values may be shown once. Records with an inconclusive call do not appear. Entries that show only a call come without a potency. Calls of active or inactive are those of the source. Calls come from the whole dose curve; as a rule, active = well fitted inhibition curve with a large enough effect; inconclusive = small, poorly fitted or top-dose-only effect; inactive = flat fitted curve, though single readings scatter.

Tested on: CP191
Assay: qHTS profiling for inhibitors of Plasmodium falciparum proliferation (AID 504749); note: nearly all actives have a fitted effect of over 60% in size
Conditions: P. falciparum in erythrocytes, SYBR Green DNA, 72 h; series mostly up to 28.7 µM
Summary of the method: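 SYBR Green fluorescence of parasite DNA, read after lysis and overnight dark incubation, measured growth over 72 h in erythrocyte culture at 0.3% parasitemia and 2.5% hematocrit. Data normalised to DMSO and 0.29 uM artemisinin, with plate-drift correction.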
Potency is the fitted concentration of half-maximal effect.

Structure (SMILES)	Potency
CCC1(c2ccccc2)CCC(=O)NC1=O (stereo unspecified)	inactive
C[N+]1(CCC(C(N)=O)(c2ccccc2)c2ccccc2)CCCCC1	inactive
CCC(=O)O[C@H]1CC[C@H]2[C@@H]3CCC4=CC(=O)CC[C@]4(C)[C@H]3CC[C@]12C	inactive
OC(c1ccccc1)(c1ccccc1)C1CCNCC1	inactive
CC(C)[N+](C)(CCC(C(N)=O)(c1ccccc1)c1ccccc1)C(C)C	inactive
Cc1ncc2n1-c1ccc(Cl)cc1C(c1ccccc1F)=NC2	inactive
Cc1ccc(N=CN(C)C=Nc2ccc(C)cc2C)c(C)c1	inactive
CC(C)NCC(O)c1ccc(N)c(C#N)c1 (stereo unspecified)	inactive
CNC(=O)Oc1cccc2ccccc12	inactive
CCNc1nc(Cl)nc(NCC)n1	inactive
CC[n+]1c(-c2ccccc2)c2cc(N)ccc2c2ccc(N)cc21	282 nM (active) and 447 nM (active)
CCCCCCCCCCCC[N+](C)(C)CCOc1ccccc1	4.47 µM (active)
CCOC(=O)NC(O)C(Cl)(Cl)Cl (stereo unspecified)	inactive
CCN(Cc1ccc(Cl)nc1)/C(=C/[N+](=O)[O-])NC	inactive
C[C@H]1C(=O)O[C@@H]2CCN3CC=C(COC(=O)[C@](C)(O)[C@]1(C)O)[C@H]23	inactive
Oc1c(Br)cc(Br)cc1Br	inactive

Structure (SMILES)	Potency
C[C@]12CC[C@H]3[C@@H](CC=C4C[C@@H](O)CC[C@@]43C)[C@@H]1CC[C@@H]2O	inactive
COP(=O)(OC)C(O)C(Cl)(Cl)Cl (stereo unspecified)	inactive
CCN(CC)C(C)C(=O)c1ccccc1 (stereo unspecified)	inactive
COP(=O)(OC)OC=C(Cl)Cl	inactive
CNC(=O)NC(O)C(Cl)(Cl)Cl (stereo unspecified)	inactive
NC(=O)CN1CCCC1=O	inactive
CCC1(CC)C(=O)NC(=O)NC1=O	inactive
O=c1n(Cl)c(=O)n(Cl)c(=O)n1Cl	inactive
CC(C)C(Br)C(=O)NC(N)=O (stereo unspecified)	inactive
CN(C)C(=S)SSC(=S)N(C)C	3.16 µM (active)
COP(=S)(OC)Oc1ccc(Sc2ccc(OP(=S)(OC)OC)cc2)cc1	inactive
NCc1cccnc1	inactive
COc1ccc(C(=O)N2CCCC2=O)cc1	inactive
c1ccc2nc(N3CCNCC3)ccc2c1	inactive
CC(C)(C)OC(=O)c1ncn2c1[C@@H]1CCCN1C(=O)c1c(Br)cccc1-2	inactive
